Reference: PubChem BioAssay
Potency and affinity values are given separately. Activity calls are given as the source filed them.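 Rule for the calls, unless noted: active = a dose-response fit showing signal loss, with half-maximal concentration no higher than twice the top tested dose; inconclusive = flat fit between 30% and 70% signal loss, or poor fit; inactive = the rest.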

Assay: viability loss in HepG2 hepatoma cells – cell-based, cherry-picks, set 2, cytotoxicity control, dose response (AID 687002)
Conditions: ATP luminescence (CellTiter-Glo), 48 h; series mostly up to 26 µM

Structure (SMILES)	outcome	activity change, negative = cytotoxicity
Cc1ccc(N2C(=O)CC(N3CCN(c4ccc(F)cc4)CC3)C2=O)c(C)c1 (stereo not drawn)	inactive	
C[C@H](CO)N1C[C@H](C)[C@H](CN(C)CC2CCCCC2)Oc2c(NS(C)(=O)=O)cccc2C1=O	inactive	
Cc1c(Cl)cccc1NC(=O)C1NC(=O)CC1c1ccccc1 (stereo not drawn)	inactive	
CC(C)C(=O)N1CCC1(C)C(=O)Nc1ccccc1C(C)(C)C (stereo not drawn)	inactive	
CCC(=O)N1[C@H](CO)[C@H](c2ccc(-c3ccc(F)cc3)cc2)[C@@H]1CNC(C)=O	inactive	
COc1ccccc1-c1ccc([C@H]2[C@H](C#N)N(C(=O)C3CC3)[C@H]2CO)cc1	inactive	
Cc1ccc(S(=O)(=O)N(C)C[C@H]2Oc3c(cccc3N(C)C)C(=O)N([C@@H](C)CO)C[C@H]2C)cc1	inactive	
COc1ccc(NC(=S)NCc2ccccc2Cl)c(OC)c1	inactive	
Cc1cccc(C)c1NC(=O)C1CCCN1C(=O)OC(C)(C)C (stereo not drawn)	inactive	
C#CCN(C(=O)c1ccc(OC2CCN(C(=O)CCOC)CC2)cc1)C1CCCCC1	inactive	
CCC(=O)Nc1ccc2c(c1)OC[C@H](C)N(C(=O)c1ccc(F)cc1)C[C@@H](C)[C@@H](OC)CN(C)C2=O	inactive	
CCOC(=O)CSc1ncnc2c1cnn2-c1ccc(Cl)cc1	inactive	
Cc1ccc(NC(=O)C2CCC(=O)N2)cc1C (stereo not drawn)	inactive	
CCc1ccc(NC(=O)[C@H](C)NC(=O)C2CCN(C(=O)[C@@H](N)CC(C)C)CC2)cc1	inactive	
CCCNC(=O)[C@H]1[C@H](CO)[C@H]2Cn3c(cccc3=O)[C@@H]1N2C(=O)Nc1cc(F)ccc1F	inactive	
CNC[C@@H]1Oc2ccc(NS(=O)(=O)c3ccc(Cl)cc3)cc2C(=O)N([C@H](C)CO)C[C@H]1C	inactive	
CC(C)NC(=O)Nc1ccc2c(c1)C(=O)N([C@H](C)CO)C[C@H](C)[C@H](CN(C)Cc1ccncc1)OCCCC[C@H](C)O2	inactive	
CNC[C@H]1OCCCC[C@H](C)Oc2ccc(NC(=O)Cc3ccccc3)cc2C(=O)N([C@H](C)CO)C[C@@H]1C	inactive	
Cc1ccccc1OCC(=O)NC(C)c1ccccc1 (stereo not drawn)	inactive	
CCNC(=O)CN(c1ccc(Cl)cc1)S(=O)(=O)c1ccccc1	inactive	

Structure (SMILES)	outcome	activity change, negative = cytotoxicity
Cc1noc(C)c1NC(=O)N(C)C[C@H]1Oc2ccc(NC(=O)C3CC3)cc2CC(=O)N([C@@H](C)CO)C[C@H]1C	inactive	
CC(C)NC(=O)N(C)C[C@@H]1Oc2c(NC(=O)C3CCCCC3)cccc2C(=O)N([C@@H](C)CO)C[C@@H]1C		11.5% [at 6 µM] (inactive)
C[C@@H]1CN([C@H](C)CO)C(=O)c2ccccc2-c2ccccc2CO[C@H]1CN(C)S(=O)(=O)c1cccc(C#N)c1	inactive	
C[C@@H]1CN([C@H](C)CO)C(=O)Cc2cc(NC(=O)CCCCCC(=O)Nc3ccccc3N)ccc2O[C@H]1CN(C)C(=O)Nc1ccccc1	inactive	
O=C(c1cccc(F)c1)N1C[C@H]2[C@@H](c3ccccc31)[C@@H](CO)N2Cc1cocn1	inactive	
C[C@H]1CN([C@@H](C)CO)C(=O)c2cc(C#CC3(O)CCCC3)cnc2O[C@@H]1CN(C)Cc1cccnc1	inactive	
Cc1ccccc1-n1ncc2c(SCC(=O)N3c4ccccc4CC3C)ncnc21 (stereo not drawn)	inactive	
CCN1C(=S)N[C@@H](c2cccc(F)c2)C(C(=O)OC)=C1C	inactive	
COC(=O)C1=C(C)N(Cc2ccccc2)C(=O)N[C@H]1c1cccc(F)c1	inactive	
Cc1cc(C)c(NC(=O)CNC(=O)CNC(=O)C2CCCCC2)c(C)c1	inactive	
CC(C)(C)SCCNC(=O)CN(c1ccccc1)S(=O)(=O)c1ccccc1	inactive	
Cc1ccc(N(C(=O)C2CCC(=O)N2)C2(C(=O)NC3CCCC3)CCCCC2)cc1 (stereo not drawn)	inactive	
Cc1c(C(=O)NC(=S)Nc2ccc(N3CCOCC3)cc2)cccc1[N+](=O)[O-]	inactive	
CC(=O)c1cccc(NC(=S)NC2CCCCCCC2)c1	inactive	
Cc1cc(C(=O)Nc2cccc3c2O[C@@H](CN(C)S(=O)(=O)c2ccccc2)[C@@H](C)CN([C@@H](C)CO)C3=O)n(C)n1	inactive	
CC(C)Sc1nc2ncnc(N)c2[nH]1	inactive	
Cc1ccc(C2CC(c3cccs3)=NN2C(=O)c2ccc(Br)o2)cc1 (stereo not drawn)	inactive	
COCC#Cc1ccc2c(c1)O[C@H](CN(C)S(=O)(=O)c1ccc(OC)cc1)[C@H](C)CN([C@H](C)CO)S2(=O)=O	inactive	
CCC(=O)N1CCCC1(C)C(=O)Nc1ccc(C)c(C)c1 (stereo not drawn)	inactive	

Assay: viability loss in HeLa cells – cell-based, ATP luminescence, cherry-pick samples, cytotoxicity control, dose response (AID 687004;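 active = a fitted half-maximal concentration no higher than twice the top valid tested dose, with signal falling as cells die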;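 note: 0% = neutral control median and -100% = staurosporine 10 µM control median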)
Conditions: ATP luminescence (CellTiter-Glo), 48 h; series mostly up to 26 µM

Structure (SMILES)	outcome
Cc1ccc(N2C(=O)CC(N3CCN(c4ccc(F)cc4)CC3)C2=O)c(C)c1 (stereo not drawn)	inactive
C[C@H](CO)N1C[C@H](C)[C@H](CN(C)CC2CCCCC2)Oc2c(NS(C)(=O)=O)cccc2C1=O	inactive
Cc1c(Cl)cccc1NC(=O)C1NC(=O)CC1c1ccccc1 (stereo not drawn)	inactive
CC(C)C(=O)N1CCC1(C)C(=O)Nc1ccccc1C(C)(C)C (stereo not drawn)	inactive
CCC(=O)N1[C@H](CO)[C@H](c2ccc(-c3ccc(F)cc3)cc2)[C@@H]1CNC(C)=O	inactive
COc1ccccc1-c1ccc([C@H]2[C@H](C#N)N(C(=O)C3CC3)[C@H]2CO)cc1	inactive
Cc1ccc(S(=O)(=O)N(C)C[C@H]2Oc3c(cccc3N(C)C)C(=O)N([C@@H](C)CO)C[C@H]2C)cc1	inactive
COc1ccc(NC(=S)NCc2ccccc2Cl)c(OC)c1	inactive
Cc1cccc(C)c1NC(=O)C1CCCN1C(=O)OC(C)(C)C (stereo not drawn)	inactive
C#CCN(C(=O)c1ccc(OC2CCN(C(=O)CCOC)CC2)cc1)C1CCCCC1	inactive
CCC(=O)Nc1ccc2c(c1)OC[C@H](C)N(C(=O)c1ccc(F)cc1)C[C@@H](C)[C@@H](OC)CN(C)C2=O	inactive
CCOC(=O)CSc1ncnc2c1cnn2-c1ccc(Cl)cc1	inactive
Cc1ccc(NC(=O)C2CCC(=O)N2)cc1C (stereo not drawn)	inactive
CCc1ccc(NC(=O)[C@H](C)NC(=O)C2CCN(C(=O)[C@@H](N)CC(C)C)CC2)cc1	inactive
CCCNC(=O)[C@H]1[C@H](CO)[C@H]2Cn3c(cccc3=O)[C@@H]1N2C(=O)Nc1cc(F)ccc1F	inactive
CNC[C@@H]1Oc2ccc(NS(=O)(=O)c3ccc(Cl)cc3)cc2C(=O)N([C@H](C)CO)C[C@H]1C	inactive
CC(C)NC(=O)Nc1ccc2c(c1)C(=O)N([C@H](C)CO)C[C@H](C)[C@H](CN(C)Cc1ccncc1)OCCCC[C@H](C)O2	inactive
CNC[C@H]1OCCCC[C@H](C)Oc2ccc(NC(=O)Cc3ccccc3)cc2C(=O)N([C@H](C)CO)C[C@@H]1C	inactive
Cc1ccccc1OCC(=O)NC(C)c1ccccc1 (stereo not drawn)	inactive
CCNC(=O)CN(c1ccc(Cl)cc1)S(=O)(=O)c1ccccc1	inactive

Structure (SMILES)	outcome
Cc1noc(C)c1NC(=O)N(C)C[C@H]1Oc2ccc(NC(=O)C3CC3)cc2CC(=O)N([C@@H](C)CO)C[C@H]1C	inactive
CC(C)NC(=O)N(C)C[C@@H]1Oc2c(NC(=O)C3CCCCC3)cccc2C(=O)N([C@@H](C)CO)C[C@@H]1C	inactive
C[C@@H]1CN([C@H](C)CO)C(=O)c2ccccc2-c2ccccc2CO[C@H]1CN(C)S(=O)(=O)c1cccc(C#N)c1	inactive
C[C@@H]1CN([C@H](C)CO)C(=O)Cc2cc(NC(=O)CCCCCC(=O)Nc3ccccc3N)ccc2O[C@H]1CN(C)C(=O)Nc1ccccc1	inactive
O=C(c1cccc(F)c1)N1C[C@H]2[C@@H](c3ccccc31)[C@@H](CO)N2Cc1cocn1	inactive
C[C@H]1CN([C@@H](C)CO)C(=O)c2cc(C#CC3(O)CCCC3)cnc2O[C@@H]1CN(C)Cc1cccnc1	inactive
Cc1ccccc1-n1ncc2c(SCC(=O)N3c4ccccc4CC3C)ncnc21 (stereo not drawn)	inactive
CCN1C(=S)N[C@@H](c2cccc(F)c2)C(C(=O)OC)=C1C	inactive
COC(=O)C1=C(C)N(Cc2ccccc2)C(=O)N[C@H]1c1cccc(F)c1	inactive
Cc1cc(C)c(NC(=O)CNC(=O)CNC(=O)C2CCCCC2)c(C)c1	inactive
CC(C)(C)SCCNC(=O)CN(c1ccccc1)S(=O)(=O)c1ccccc1	inactive
Cc1ccc(N(C(=O)C2CCC(=O)N2)C2(C(=O)NC3CCCC3)CCCCC2)cc1 (stereo not drawn)	inactive
Cc1c(C(=O)NC(=S)Nc2ccc(N3CCOCC3)cc2)cccc1[N+](=O)[O-]	inactive
CC(=O)c1cccc(NC(=S)NC2CCCCCCC2)c1	inactive
Cc1cc(C(=O)Nc2cccc3c2O[C@@H](CN(C)S(=O)(=O)c2ccccc2)[C@@H](C)CN([C@@H](C)CO)C3=O)n(C)n1	inactive
CC(C)Sc1nc2ncnc(N)c2[nH]1	inactive
Cc1ccc(C2CC(c3cccs3)=NN2C(=O)c2ccc(Br)o2)cc1 (stereo not drawn)	inactive
COCC#Cc1ccc2c(c1)O[C@H](CN(C)S(=O)(=O)c1ccc(OC)cc1)[C@H](C)CN([C@H](C)CO)S2(=O)=O	inactive
CCC(=O)N1CCCC1(C)C(=O)Nc1ccc(C)c(C)c1 (stereo not drawn)	inactive
